PubChem BioAssay (NCATS)
Where “and” joins values, the source holds several entries; their conditions need not be identical. Identical values can stand only once. Records with an inconclusive call do not appear. Values without a mark were called inactive. Calls come from the whole dose curve; as a rule, active = well fitted cell-killing curve with a large enough effect; inconclusive = small, poorly fitted or top-dose-only effect, or effect the other way; inactive = flat fitted curve, though single readings scatter.

Experiment: qHTS assay for cell viability of HEK293 cells (AID 743288); note: nearly all actives have a fitted effect of over 50% in size
Conditions: ATP luminescence (CellTiter-Glo), 18 h, active compounds read low
Excerpt: National Center for Advancing Translational Sciences [NCATS]
NIH Chemical Genomics Center [NCGC]
U.S. Environmental Protection Agency [EPA]
National Institutes of Environmental Health Sciences [NIEHS]
National Toxicology Program [NTP]
U.S. Food and Drug Administration [FDA]
The CellTiter-Glo Luminescent Cell Viability Assay (Promega, Madison, WI) is a homogeneous method to determine the number of viable cells in culture based on quantitation of the ATP present, which signals the presence of metabolically active cells. This cell viability assay was used to screen environmental chemicals in the Hek293 cell line.
Tox21 Assay Protocol Summary:
Cell viability after compound treatment was measured using a luciferase-coupled ATP quantitation assay (CellTiter-Glo viability assay, Promega, Madison, WI) in parental HEK293 cells. Total intracellular ATP content corresponds to the number of metabolically competent cells after compound treatment. The cells were dispensed at 2,000 cells/5 uL/well in 1,536-well white/solid bottom assay plates using a Flying Reagent Dispenser (Aurora Discovery, San Diego, CA). The cells were incubated a minimum of 5 h at 37 C, followed by the addition of 23 nL of compounds dissolved in DMSO, positive controls or DMSO only using a pintool work station (Kalypsys, San Diego, CA). The assay plates were incubated for 18 h at 37 C, followed by the addition of 5 uL/well of CellTiter-Glo reagent. After 30 min incubation at room temperature, the luminescence intensity of the plates was measured using a ViewLux plate reader (PerkinElmer, Shelton, CT).
% is set by controls: 0 for no effect and ±100 for the full control effect.

SMILES	max response
CC1CCC2CC1C2(C)C (stereo not given)	-8.03%
CC(C)=C1CCC(C)CC1=O (stereo not given)	10.3%
Cc1ccc(C)cc1	-11.4%
CSCCC=O	1.22%
CCC1CO1 (stereo not given)	4.98%
O=Cc1ccc(C(=O)O)cc1	-0.895%
BrC/C=C/CBr	-11%
CC(=O)Nc1ccc(N)cc1	-3.85%
CCOCCO	-0.409%
NC(=O)NC(N)=O	-4.97%
COC(=O)CCCC(=O)OC	-4.02%
FC(F)(F)c1ccccc1Cl	10.1%
NC(=S)NNC(N)=S	-2.43% and -16.6%
O=Cc1ccccc1Cl	-11.9%
Nc1cccc(O)c1	2.15%
Cc1ccc(Cl)cc1N	3.66%
CCNc1cc(O)ccc1C	2.21%
Nc1ccc([N+](=O)[O-])c(N)c1	8.4%
O=[N+]([O-])c1ccccc1CCO	-3.96%
O=C1OC(=O)c2cc([N+](=O)[O-])ccc21	-5.72%

SMILES	max response
C=C(C)C(=O)OCCCCCC	6.76%
CCOc1ccccc1N	0.362%
c1ccc2c(c1)ccc1ncccc12	0.663%
O=c1[nH][nH]c(=O)c2cc([N+](=O)[O-])ccc12	-7.38%
ICCc1ccccc1	-14.1%
O=C(O[C@@H](C(=O)O)[C@@H](OC(=O)c1ccccc1)C(=O)O)c1ccccc1	9.93%
Fc1ccccc1	9.93%
Cc1ccco1	3.18%
C1CCOC1	-1.37%
Cc1cscn1	-3.62%
Nc1c(Cl)cc(Cl)cc1Cl	-2.95%
CCCCCCCCC/C=C/CC1CC(=O)OC1=O (stereo not given)	0.292%
COc1cccc2sc(N)nc12	-3.84%
CC(=O)c1cccc([N+](=O)[O-])c1	-8.78%
CC=O	-3.08%
C[C@@H]1CC2(OC[C@]3(C)O[C@H]23)O[C@H]2C[C@@]3(C)[C@@H]4CC[C@H]5C(C)(C)C(O[C@@H]6OC[C@@H](O)[C@H](O)[C@H]6O)CC[C@@]56C[C@@]46CC[C@]3(C)[C@@H]12 (stereo not given in full)	-22.4%
CCCCC(CC)CNCC(CC)CCCC (stereo not given)	-4.58%
Clc1ccccn1	-2.77%
Cc1cccc2cccnc12	-0.0071%
O=C1C=CCCC1	-6.57%
